Measurements reported in PubChem BioAssay (EPA / NIEHS).
Results filed as inconclusive are left out. Calls of active or inactive are those of the source. Rule for the calls, unless noted: active = hit-call score of the fitted dose curve at least 0.9, where 1 is the maximum; inconclusive = response in the unintended direction; inactive = score below 0.9.

Columns and labels:
[1] = Tanguay_ZF_120hpf_CIRC_legacy: (Legacy) Oregon State University Tanguay Lab 120 Hour Post-fertilization zebrafish Assay for Circulatory Malformation (AID 2283651)
Summary of the method: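 Using wild-type Tropical 5D zebrafish, we exposed dechorionated embryos from 6 to 120 hpf in embryo medium with 0.64% DMSO. Circulatory defects were scored as present or absent; 5uM trimethyltin chloride served as positive control.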

[2] = Tanguay_ZF_120hpf_SWIM_legacy: (Legacy) Oregon State University Tanguay Lab 120 Hour Post-fertilization zebrafish Assay for Swim Bladder Malformation (AID 2283654);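 note: swim bladder malformation in each larva scored yes or no under brightfield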
Summary of the method: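 Embryos lacking chorions were exposed individually and statically to test chemical from 6 to 120 hpf at 28C, with 0.64% DMSO as vehicle. At 120 hpf, swim bladder malformation was recorded as present or absent by brightfield microscopy.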

[3] = Tanguay_ZF_120hpf_TRUN_legacy: (Legacy) Oregon State University Tanguay Lab 120 Hour Post-fertilization zebrafish Assay for Truncated Body (AID 2283655)
Summary of the method: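 Dechorionated Tropical 5D wild-type embryos placed singly from 6 hpf and statically exposed to 120 hpf at 28C, final DMSO 0.64%. Truncated body scored as present/absent by brightfield; not scored in dead embryos.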

[4] = system: Thyroperoxidase (TPO), gene 54314; assay: CCTE_Simmons_AUR_rTPO: CCTE's Amplex UltraRed Assay for Thyroperoxidase (TPO) Inhibition, Simmons Lab (AID 2283662);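 for AC50: potency for loss of signal meaning inhibition of peroxidase activity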
Summary of the method: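 Rat thyroid microsomes (5 ug protein) were incubated with test compound (8 concentrations, 5 nM–87.5 uM final, 0.5% DMSO), 25 uM Amplex UltraRed and 300 uM H2O2 in 200 mM phosphate buffer for 30 min at 37C in the dark; fluorescence read at 544/590 nm.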

[5] = Tanguay_ZF_120hpf_TR_legacy: (Legacy) Oregon State University Tanguay Lab 120 Hour Post-fertilization zebrafish Assay for Touch Response (AID 2283667)
Summary of the method: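 5D WT embryos; static exposure to 120 hpf, 28C, sealed/dark; DMSO 0.64% v/v final. TR scored present/absent; dead embryos excluded. Pos ctrl 5uM trimethyltin chloride.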

[6] = STM_H9_OrnithineISnorm_perc: Stemina devTOX quickPredict H9 human embryonic stem cell (hESC)-based Assay for Ornithine (ORN) Metabolite Biomarker, Normalized (AID 2283712; active = hit-call score of the fitted dose curve at least 0.9, where 1 is the maximum; inactive = score below 0.9;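 note: ornithine released into spent medium during last day measured by mass spectrometry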)
Summary of the method: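 Cells: undifferentiated H9 hESC. Dosing: 72 h, media replaced every 24 h. Sample: final 24-h conditioned media, 40% acetonitrile. Read: UPLC-HRMS ornithine area vs 13C standard, % DMSO control.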

[7] = STM_H9_CystineISnorm_perc: Stemina devTOX quickPredict H9 human embryonic stem cell (hESC)-based Assay for Cystine (CYSS) Metabolite Biomarker, Normalized (AID 2283713; active = hit-call score of the fitted dose curve at least 0.9, where 1 is the maximum; inactive = score below 0.9)
Summary of the method: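 Secreted cystine was measured by UPLC-HRMS in H9 hESC medium after 72h compound exposure with 24-hourly replenishment. Values are standard-normalized areas relative to 0.1% DMSO.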

[8] = STM_H9_OrnCyssISnorm_ratio: Stemina devTOX quickPredict H9 human embryonic stem cell (hESC)-based Assay for Ornithine (ORN):Cystine (CYSS) Ratio (AID 2283714)
Summary of the method: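 Steps: H9 hESCs in pluripotent state dosed 72h, medium plus compound renewed every 24h; conditioned medium from the final 24h deproteinized in 40% acetonitrile; ORN and CYSS quantified by UPLC-HRMS with C13 spike-ins; ratio relative to vehicle.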

[9] = Tanguay_ZF_120hpf_ActivityScore_legacy: (Legacy) Oregon State University Tanguay Lab 120 Hour Post-fertilization zebrafish Assay Score for Activity (AID 2283742);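 for AC50: dechorionated Tropical 5D wild-type zebrafish embryos held singly per well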
Summary of the method: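 Embryos are staged, enzymatically dechorionated at 4 hpf, placed individually at 6 hpf, then held in test chemical (0.64% DMSO) at 28C until 120 hpf. Mortality and malformations are scored by brightfield, with non-mortality endpoints skipped for dead embryos.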

[10] = Tanguay_ZF_120hpf_NC_legacy: (Legacy) Oregon State University Tanguay Lab 120 Hour Post-fertilization zebrafish Assay for Notochord and Tail Malformation (AID 2283656)
Summary of the method: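 Dechorionated 5D zebrafish, 1/well from 6 hpf; static exposure to 120 hpf, 28C, sealed, dark; final DMSO 0.64% v/v. NC scored binary (present/absent); dead embryos not scored. Fit vs DMSO baseline, gain direction.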

[11] = CEETOX_H295R_MTT_cell_viability: Viability Assessment in the CeeTox HT-H295R MTT Assay (AID 2283718; active = hit-call score of the fitted dose curve at least 0.9, where 1 is the maximum; inactive = score below 0.9;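 for AC50: curve fitted both ways so AC50 may mark viability loss or gain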)
Summary of the method: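 MTT reduction (0.5 mg/ml, 4 h at 37 C; absorbance at 570 and 650 nm) gave viability as background-corrected percent change versus controls. H295R cells had 48 h forskolin (10 uM) prestimulation, then 48 h chemical exposure at 0.1% DMSO.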

[12] = CCTE_Simmons_CellTiterGLO_HEK293T: Viability Assessment in CCTE's Assays for Thyroperoxidase (TPO) Inhibition, Simmons Lab (AID 2283665)
Summary of the method: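 Cytotoxicity counter-screen: human HEK293T cells in low-serum (1% FBS) medium receive test chemical, 5 nM to 87.5 uM final, for 24 h; ATP is quantified by luciferase luminescence.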

[13] = CCTE_Padilla_ZF_144hpf_TERATOSCORE: (Legacy) CCTE's 144 Hour Post-fertilization zebrafish Assay Teratoscore, Padilla Lab (AID 2283679; active = hit-call score of the fitted dose curve at least 0.9, where 1 is the maximum; inactive = score below 0.9;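 for AC50: zebrafish embryos with chorions exposed by immersion from 6-8 hpf to 5 dpf with daily renewal; teratogenicity score from eye scoring of death hatching and malformations at 144 hpf; higher score means more developmental defects relative to DMSO baseline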)
Summary of the method: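 Larvae scored by eye at 144 hpf for death, hatching and malformations after a day in clean Hanks'. Before that, daily-renewed exposure at 80 uM (0.4% DMSO, 26C) from roughly 6-8 hpf through 5 dpf, 4 embryos per chemical.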

[14] = system: Thyroperoxidase (TPO), gene 445522; assay: CCTE_Simmons_GUA_TPO: CCTE's Guaiacol Assay for Thyroperoxidase (TPO) Inhibition, Simmons Lab (AID 2283750)
Summary of the method: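 Porcine thyroid microsomes (25 ug) in 200mM potassium phosphate, preincubated 30 s at 37C with compound (8 concentrations, 5 nM–87.5 uM) and 35mM guaiacol; 1mM H2O2 starts reaction. Absorbance change at 450nm over first 80 s; loss of signal versus DMSO, three replicates.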

Measured: AC50

O=S1(=O)CCCO1
active: [7] 83 µM | [8] 78.2 µM
inactive: [1] | [2] | [3] | [4] | [5] | [6] | [9]

Cc1ncc([C@@H](CCCCCCc2ccc3c(n2)NCCC3)CC(=O)O)cn1
active: [7] 0.0101 µM | [8] 0.0104 µM
not listed: [4] | [12] | [13] | [14]
inactive: all other assays above

c1ccc2ncccc2c1
inactive: [1] | [2] | [3] | [10] | [5] | [9]

CCCCCCCCCCCCCCO
inactive: [1] | [2] | [3] | [10] | [5] | [11] | [9]

NC(=O)N(O)[C@@H]1COc2cc(OCc3ccccc3)ccc21
active: [4] 1.29 µM
inactive: [2] | [3] | [12] | [5] | [13] | [9]

Cc1nccn1-c1ccc(Sc2cccc(C3(C(N)=O)CCOCC3)c2)cc1
inactive: [1] | [3] | [10] | [5] | [9]

CCOc1ccc2[nH]cc(C(=O)NCc3ccccc3)c(=O)c2n1
inactive: [1] | [3] | [10] | [5] | [11]

Cc1cccc(O)c1C
inactive: [12]
active: [4] 17.3 µM

CCc1cccc(CC)c1N
inactive: [1] | [2] | [10] | [5] | [9]

CC(=O)c1ccccc1
inactive: [1] | [2] | [3] | [10] | [5] | [9]

Cn1c(=O)c2[nH]cnc2n(C)c1=O
inactive: [1] | [2] | [3] | [10] | [5] | [6] | [7] | [9]

CCCc1ccccc1
inactive: [1] | [2] | [10] | [5] | [13] | [9]

CCCCCCCCN(C)C
inactive: [1] | [2] | [3] | [10] | [5] | [11] | [9]

OCCNCCO
inactive: [1] | [2] | [3] | [10] | [5] | [6] | [9]
active: [7] 22.2 µM | [8] 14 µM

OC(Cn1cncn1)(Cn1cncn1)c1ccc(F)cc1F
inactive: [1] | [2] | [10] | [5] | [6] | [7] | [8] | [9]

O=c1[nH]cnc2c1ncn2[C@H]1CC[C@@H](CO)O1
inactive: [1] | [2] | [3] | [5] | [13] | [6] | [7] | [9]

C=CN1CCCC1=O
inactive: [2] | [3] | [9]

c1ccc2c(c1)-c1cccc3c1c-2cc1ccccc13
inactive: [1] | [2] | [3] | [5] | [11] | [9]

NC(=O)NN=Cc1ccc([N+](=O)[O-])o1
active: [8] 2.42 µM
not listed: [4] | [11] | [12] | [13] | [14]
inactive: all other assays above

COCc1nnc(-c2ccc[n+]([O-])c2)n1-c1c(Cl)c(Cl)cc2[nH]c(=O)c(=O)[nH]c12
inactive: [1] | [3] | [10] | [5] | [9]

CC(C)CCCCCCOC(=O)C1CCCCC1C(=O)OCCCCCCC(C)C (stereo not drawn)
inactive: [1] | [2] | [3] | [10] | [5] | [9]

NNC(=O)c1ccncc1
inactive: [2] | [3] | [10] | [12] | [5] | [9]
active: [4] 1.92 µM | [14] 20.7 µM

Cn1cc[nH]c1=S
inactive: [1] | [2] | [10] | [12] | [13] | [6]
active: [4] 0.0542 µM | [7] 37.7 µM

O=C(O)c1cccc(C[C@@H]2COc3ccc(OCc4nc5cc(F)ccc5s4)cc3[C@@H]2O)c1
inactive: [1] | [2] | [3] | [5]
active: [13] 0.463 µM | [9] 37.3 µM

CCCCCOC(C)=O
inactive: [1] | [2] | [3] | [10] | [5] | [9]

CCCCCCCCCC
inactive: [1] | [2] | [10] | [5] | [6] | [7] | [9]

Cc1nc(-c2ccccn2)ncc1C(=O)Nn1cc(C)c2cc(F)ccc21
active: [11] 75.8 µM
not listed: [3] | [4] | [12] | [13] | [14]
inactive: all other assays above

CCCCCCCC1CCC(=O)O1 (stereo not drawn)
inactive: [1] | [3] | [10] | [5]
active: [13] 8.03 µM | [9] 43.7 µM

NC(N)=O
inactive: [2] | [3] | [10] | [5] | [9]

OCc1c[nH]c2ccccc12
inactive: [11]
